Experimental data reported in PubChem BioAssay AID1159580 (chemical genetic matrix, 2015).
Out of some 5,500 compounds screened, about 2,000 (36%) were called active. Not shown: some 18% with an inconclusive outcome. Rule as the data show it: active = normalized growth mostly below about 0.91 (no sharp cut-off); inconclusive = no clear call, values can overlap the other calls; inactive = mostly above about 0.92. Some of the results follow.

Experiment: chemical genetic growth profiling, strain panel (AID 1159580);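 also: tested at 20 µM; growth read once vehicle control cultures reached saturation at 30 °C; 1 = growth at the plate median or of vehicle wells; lower values mean less growth of the strain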
Conditions: growth OD

Measured: normalized growth

CC(=O)OC1CC(O)C(C)(C)C2CC(=O)C3(C)C(CCC4(C)C(c5ccoc5)OC(=O)C5OC543)C12C (stereo not given)
inactive: S. cerevisiae deletion strains, locus YAL013W, strain DEP1, hits give low values 0.996 | S. cerevisiae deletion strains, locus YBR021W, strain FUR4, hits give low values 0.947 | S. cerevisiae deletion strains, locus YBR229C, strain ROT2, hits give low values 0.994 | S. cerevisiae deletion strains, locus YCL029C, strain bik1, hits give low values 0.987 | S. cerevisiae deletion strains, locus YDL035C, strain GPR1, hits give low values 0.988 | S. cerevisiae deletion strains, locus YDL074C, strain BRE1, hits give low values 0.945 | S. cerevisiae deletion strains, locus YDL101C, strain DUN1, hits give low values 0.992 | S. cerevisiae deletion strains, locus YDL134C, strain PPH21, hits give low values 1.02 | S. cerevisiae deletion strains, locus YDL185W, strain tfp1, hits give low values 0.995 | S. cerevisiae deletion strains, locus YDL192W, strain arf1, hits give low values 0.971 | S. cerevisiae deletion strains, locus YDR101C, strain arx1, hits give low values 0.974 | S. cerevisiae deletion strains, locus YDR150W, strain NUM1, hits give low values 1.01 | S. cerevisiae deletion strains, locus YDR162C, strain NBP2, hits give low values 1.01 | S. cerevisiae deletion strains, locus YDR318W, strain mcm21, hits give low values 1.01 | S. cerevisiae deletion strains, locus YDR388W, hits give low values 0.998 | S. cerevisiae deletion strains, locus YDR502C, strain sam2, hits give low values 0.991 | S. cerevisiae deletion strains, locus YEL061C, strain CIN8, hits give low values 1 | S. cerevisiae deletion strains, locus YER110C, hits give low values 0.985 | S. cerevisiae deletion strains, locus YER155C, strain BEM2, hits give low values 0.992 | S. cerevisiae deletion strains, locus YER167W, strain BCK2, hits give low values 0.996 | S. cerevisiae deletion strains, locus YGL078C, strain dbp3, hits give low values 0.968 | S. cerevisiae deletion strains, locus YGL086W, strain mad1, hits give low values 0.978 | S. cerevisiae deletion strains, locus YGL248W, strain PDE1, hits give low values 1.01 | S. cerevisiae deletion strains, locus YGR135W, strain pre9, hits give low values 1.02 | S. cerevisiae deletion strains, locus YGR229C, strain SMI1, hits give low values 0.998 | S. cerevisiae deletion strains, locus YGR252W, strain gcn5, hits give low values 1.04 | S. cerevisiae deletion strains, locus YHR030C, strain SLT2, hits give low values 0.995 | S. cerevisiae deletion strains, locus YHR079C, strain IRE1 (second series), hits give low values 0.988 | S. cerevisiae deletion strains, locus YHR094C, strain hxt1, hits give low values 0.989 | S. cerevisiae deletion strains, locus YHR129C, strain ARP1, hits give low values 0.99 | S. cerevisiae deletion strains, locus YHR200W, strain rpn10, hits give low values 1.01 | S. cerevisiae deletion strains, locus YIL066C, strain RNR3, hits give low values 1.01 | S. cerevisiae deletion strains, locus YIL073C, strain SPO22, hits give low values 1.06 | S. cerevisiae deletion strains, locus YIL125W, strain kgd1, hits give low values 0.997 | S. cerevisiae deletion strains, locus YIR030C, strain dcg1, hits give low values 0.992 | S. cerevisiae deletion strains, locus YJL095W, strain BCK1, hits give low values 1.03 | S. cerevisiae deletion strains, locus YJL134W, strain LCB3, hits give low values 0.988 | S. cerevisiae deletion strains, locus YJL168C, strain set2, hits give low values 0.995 | S. cerevisiae deletion strains, locus YJL187C, strain SWE1 (second series), hits give low values 0.996 | S. cerevisiae deletion strains, locus YJR043C, strain POL32, hits give low values 0.989 | S. cerevisiae deletion strains, locus YJR075W, strain HOC1, hits give low values 1.01 | S. cerevisiae deletion strains, locus YKL009W, strain mrt4, hits give low values 0.931 | S. cerevisiae deletion strains, locus YKL068W, hits give low values 0.996 | S. cerevisiae deletion strains, locus YKL085W, strain MDH1 (second series), hits give low values 0.999 | S. cerevisiae deletion strains, locus YKL085W, strain MDH1, hits give low values 0.999 | S. cerevisiae deletion strains, locus YKR001C, strain vps1, hits give low values 1 | S. cerevisiae deletion strains, locus YLR039C, strain RIC1, hits give low values 0.995 | S. cerevisiae deletion strains, locus YLR058C, strain SHM2, hits give low values 1 | S. cerevisiae deletion strains, locus YLR102C, strain apc9, hits give low values 0.996 | S. cerevisiae deletion strains, locus YLR262C, strain YPT6, hits give low values 1.02 | S. cerevisiae deletion strains, locus YLR268W, strain sec22, hits give low values 0.96 | S. cerevisiae deletion strains, locus YLR330W, strain CHS5, hits give low values 1.01 | S. cerevisiae deletion strains, locus YLR342W, strain FKS1 (second series), hits give low values 1.01 | S. cerevisiae deletion strains, locus YLR371W, strain rom2, hits give low values 0.99 | S. cerevisiae deletion strains, locus YLR418C, strain cdc73, hits give low values 0.999 | S. cerevisiae deletion strains, locus YML016C, strain PPZ1, hits give low values 0.985 | S. cerevisiae deletion strains, locus YML032C, strain rad52, hits give low values 1.03 | S. cerevisiae deletion strains, locus YML124C, strain tub3, hits give low values 1 | S. cerevisiae deletion strains, locus YMR078C, strain ctf18, hits give low values 0.988 | S. cerevisiae deletion strains, locus YMR223W, strain ubp8, hits give low values 1.01 | S. cerevisiae deletion strains, locus YMR307W, strain GAS1, hits give low values 0.971 | S. cerevisiae deletion strains, locus YNL067W, strain RPL9B, hits give low values 1.01 | S. cerevisiae deletion strains, locus YNL233W, strain BNI4, hits give low values 0.987 | S. cerevisiae deletion strains, locus YNL250W, strain rad50, hits give low values 0.989 | S. cerevisiae deletion strains, locus YNL271C, strain bni1, hits give low values 0.983 | S. cerevisiae deletion strains, locus YNL298W, strain CLA4, hits give low values 0.968 | S. cerevisiae deletion strains, locus YNL307C, strain MCK1, hits give low values 0.98 | S. cerevisiae deletion strains, locus YNL322C, strain KRE1, hits give low values 0.999 | S. cerevisiae deletion strains, locus YNR052C, strain pop2, hits give low values 0.996 | S. cerevisiae deletion strains, locus YOL006C, strain TOP1, hits give low values 0.972 | S. cerevisiae deletion strains, locus YOL012C, strain htz1 0.734 | S. cerevisiae deletion strains, locus YOL147C, strain pex11, hits give low values 0.989 | S. cerevisiae deletion strains, locus YOR061W, strain CKA2, hits give low values 0.991 | S. cerevisiae deletion strains, locus YOR069W, strain VPS5, hits give low values 0.985 | S. cerevisiae deletion strains, locus YOR136W, strain idh2, hits give low values 0.966 | S. cerevisiae deletion strains, locus YOR144C, strain elg1, hits give low values 0.996 | S. cerevisiae deletion strains, locus YOR184W, strain ser1, hits give low values 0.982 | S. cerevisiae deletion strains, locus YOR316C, strain cot1, hits give low values 0.992 | S. cerevisiae deletion strains, locus YPL055C, strain LGE1, hits give low values 0.999 | S. cerevisiae deletion strains, locus YPR119W, strain clb2, hits give low values 0.992 | S. cerevisiae deletion strains, locus YPR141C, strain kar3, hits give low values 0.987 | S. cerevisiae deletion strains, locus YPR163C, strain tif3, hits give low values 1 | S. cerevisiae deletion strains, locus YPR167C, strain met16, hits give low values 0.985 | S. cerevisiae deletion strains, strain wtn01, hits give low values 0.958 | S. cerevisiae strains, strain wild type, hits give low values 1
